High-throughput results: PubChem, National Center for Advancing Translational Sciences (NCATS)
This is a sample that favours compounds with a hit; in the whole collection about 1.3% have one here.
pAkt inh – Akt phosphorylation inhibition; Neuro2A IGF-stimulated pAkt S473 HTRF, 20 min; active compounds read low; activity change, % for hits at 50 µM; actives 0.32% (n = 360,000); in the data active = activity change below about -80%; inconclusive = mostly about -51% to -80%
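Single-point screen (50 µM final compound) in Neuro2A cells stimulated 20 min with 6 nM IGF at 37 deg C. After lysis, Ser473-phosphorylated Akt read by HTRF (ex 330 nm, em 615/665 nm) as the 665/615 ratio.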
gsp antagonist – gsp mutant antagonism; actives 0.4% (n = 340,000); Potency, µM (top dose mostly 76.9 µM), hits mostly inhibitors; gsp-mutant cells, cAMP HTRF, 30 min; calls by dose curve; cell line not stated here;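 note: intracellular cAMP measured with PDE inhibitor Ro 20-1724 present during compound exposure; nearly all actives have a fitted effect of over 65% in size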
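HTRF cAMP read-out (cAMP-d2 plus anti-cAMP antibody-K in lysis buffer, 30 min RT). Before lysis, cells are exposed to compounds with […] for 30 min at 37C in DPBS containing Ca/Mg, BSA and Tween 20.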
RXFP1 ag – agonists of human relaxin receptor RXFP1; actives 0.3% (n = 370,000); HEK293T-RXFP1 cAMP TR-FRET, 30 min; response scale: percent of porcine relaxin response, buffer zero; AID 2676; Potency, µM (titrated, usually from 57.5 µM), most hits filed as activators; active = well fitted activation curve with a large enough effect; inconclusive = small, poorly fitted or top-dose-only effect; note: nearly all actives have a fitted effect of over 60% in size
Target sequence (Q9HBX9 whole entry, looked up): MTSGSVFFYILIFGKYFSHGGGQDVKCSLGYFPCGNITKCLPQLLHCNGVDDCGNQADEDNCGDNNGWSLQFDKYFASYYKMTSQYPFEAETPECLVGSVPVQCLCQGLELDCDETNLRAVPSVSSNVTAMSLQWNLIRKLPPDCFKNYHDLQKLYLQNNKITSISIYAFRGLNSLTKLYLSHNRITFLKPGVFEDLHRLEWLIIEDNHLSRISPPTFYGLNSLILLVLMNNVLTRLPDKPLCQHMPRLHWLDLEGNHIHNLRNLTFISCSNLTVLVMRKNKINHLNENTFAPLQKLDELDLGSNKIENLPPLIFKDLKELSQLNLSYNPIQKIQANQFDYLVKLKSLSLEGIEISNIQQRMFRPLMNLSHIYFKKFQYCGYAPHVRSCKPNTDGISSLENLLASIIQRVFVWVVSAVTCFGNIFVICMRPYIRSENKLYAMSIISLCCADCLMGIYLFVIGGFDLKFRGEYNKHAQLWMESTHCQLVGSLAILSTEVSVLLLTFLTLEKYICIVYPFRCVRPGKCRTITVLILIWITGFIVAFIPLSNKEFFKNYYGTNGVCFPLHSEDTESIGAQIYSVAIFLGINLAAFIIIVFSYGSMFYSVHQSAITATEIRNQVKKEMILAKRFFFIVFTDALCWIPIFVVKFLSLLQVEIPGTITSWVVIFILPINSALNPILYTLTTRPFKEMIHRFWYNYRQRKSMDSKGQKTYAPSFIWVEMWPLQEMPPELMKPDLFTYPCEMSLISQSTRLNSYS
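HEK293T cells stably expressing RXFP1 were pretreated with the PDE4 inhibitor Ro 20174, exposed to compounds for 30 min at 37C, lysed, and cAMP was read by TR-FRET. Data normalized to buffer (basal) and 29 nM porcine relaxin (100%).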
gsp agonist – gsp mutant agonism; gsp mutant cells, cAMP HTRF, 30 min; Potency, µM (doses to about 76.9 µM), actives largely listed as activators; actives 0.13% (n = 340,000); AID 624287; active = well fitted activation curve with a large enough effect; inconclusive = small, poorly fitted or top-dose-only effect, or another doubt; inactive = no such curve, though single readings can be large or run the other way; cell line not stated here;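 note: phosphodiesterase inhibitor Ro 20-1724 added with compounds to block cAMP breakdown; nearly all actives have a fitted effect of over 60% in size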
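Cells stably selected in G418 were plated at 2000/well, grown 16-24 hr, then given compounds in DMSO with the PDE inhibitor […] (300 uM solution added) for 30 min at 37C; cAMP was read by HTRF.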
RXFP1 antag – RXFP1 (human) relaxin receptor antagonism. Q9HBX9. HEK293-RXFP1, relaxin-stimulated cAMP HTRF, 30 min; active compounds read low. activity change, negative = inhibition, % at 57.5 µM. actives 0.59% (n = 350,000). AID 1259400;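 active = activity change of -60% or lower, but not beyond a set lower limit; inconclusive = change between -60% and -40%, or beyond the set limit; inactive = change above -40%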
Each line names hits and unclear results; the compound was inactive in the other large screens.

C=CC(=O)N1C/C(=C/c2ccc(Cl)cc2)C(=O)/C(=C\c2ccc(Cl)cc2)C1	RXFP1 antag -67 (no result: RXFP1 ag)
CC(C)(C)Nc1c(-c2ccc(O)cc2)nc2ccc(Cl)cn12	none
CN(C)CCCN(C(=O)c1ccc(S(=O)(=O)N2CCc3ccccc3C2)cc1)c1nc2ccc(F)cc2s1	none
O=C(CCC1CCN(Cc2ccccc2)CC1)c1ccc2c(c1)NCCCC2	none (no result: pAkt inh, gsp antagonist, RXFP1 ag, gsp agonist)
CCCn1c(=O)c2sccc2n2c(CCCC(=O)Nc3ccccc3OCC)nnc12	none (no result: pAkt inh, gsp antagonist, gsp agonist, RXFP1 antag)
N=C(N)c1ccc(OCCCOc2ccc(C(=N)N)cc2)cc1	none (no result: pAkt inh, gsp antagonist, RXFP1 ag, gsp agonist)
CCOc1ccccc1C(=O)NCC(=O)NCc1ccc(S(=O)(=O)N2CCOCC2)cc1	gsp agonist 32µM
COc1ccc(OC)c(NC(=O)Cn2c(=O)cc(C)c3c(C)nn(-c4cccc(Cl)c4C)c32)c1	none (no result: pAkt inh, gsp antagonist, gsp agonist)
Cc1sc2ncnc(N3CCC(C(=O)NNC(=O)COc4cccc(C(F)(F)F)c4)CC3)c2c1C	gsp antagonist 50µM
O=C(NNc1c2ccccc2nc2ccccc12)c1ccccc1O	gsp antagonist inconclusive
CCC(C)NCCOCCOc1ccc(Cl)c(C)c1C (stereo not given)	RXFP1 antag -68
CN(C)CCCNC(=S)N(CCN(C)C)Cc1cc2cc3c(cc2[nH]c1=O)OCCO3	none
N#CCCn1c(C2CCCCC2)nc2ccccc21	pAkt inh -122%
CCC(C)NS(=O)(=O)c1ccc(OC)c(Cl)c1Cl (stereo not given)	pAkt inh -122%
COc1cc(C(=O)Nc2nc(-c3ccc(C)cc3)cs2)ccc1OCC(=O)N1CCOCC1	none
COc1ccc(OC)c(NS(=O)(=O)c2ccc(N3CCCC3=O)cc2)c1	pAkt inh -115%
Oc1ccc(-c2nc3ccc(Cl)cn3c2Nc2ccc(Cl)cc2)cc1	RXFP1 antag -67 (no result: pAkt inh, gsp antagonist, gsp agonist)
COC(=O)c1ccc(/C(O)=C(\C#N)c2nc3ccccc3s2)cc1	gsp antagonist 17.8µM
CCOc1ccc(NC(=O)CN2CCN(CC(=O)c3ccc(OCC)cc3)CC2)cc1	none
COc1cccc(Cn2c(CNS(=O)(=O)c3ccc4c(c3)CCCC4)nc3cccnc32)c1	none (no result: pAkt inh, gsp antagonist, gsp agonist)
CCOc1ccc(CCNC(=O)CN2C(=O)COc3ccc(S(=O)(=O)N4CCC(C)CC4)cc32)cc1	none (no result: pAkt inh, gsp antagonist, gsp agonist, RXFP1 antag)
Cc1nnc(NC(=O)C2c3ccccc3Oc3ccccc32)s1	none
COc1ccccc1C(=O)NCc1ccccc1	pAkt inh -106.1%
C=CCSc1nncn1/N=C/c1ccc(OC)cc1	pAkt inh -103%
CCOC(=O)c1c(NC(=O)C2CC(Cl)=CCC2C(=O)O)sc2c1CC(C)(C)OC2 (stereo not given)	gsp antagonist 14µM
CCn1c(CN2CCCCC2)nc2cc(S(=O)(=O)N3CCCCC3)ccc21	gsp antagonist 11µM
CN(CCCS(=O)(=O)[O-])c1ccc(/C=C/c2ccc3ccccc3[n+]2C)cc1	none
CCc1ccc(C(=O)c2cn(CC(=O)Nc3cc(F)ccc3F)c3nc(C)ccc3c2=O)cc1	none (no result: pAkt inh, gsp antagonist, gsp agonist)
CCCN1CCC(NC(=O)Nc2cc(Cl)ccc2OC)CC1	none
COc1cccc(N2CCN(c3ncnc4c3[nH]c3ccc(F)cc34)CC2C)c1 (stereo not given)	gsp antagonist 3.55µM, RXFP1 antag -69.1 (no result: pAkt inh)
Cc1ccc(C)c(OCCC(=O)OCC(=O)N(C)c2c(N)n(Cc3ccccc3)c(=O)[nH]c2=O)c1	RXFP1 antag -64
COc1ccc2nc(N3CCC(O)CC3)c(C#N)cc2c1	none
O=C(N/N=C1\C/C(=N\NC(=O)c2ccncc2)c2ccccc21)c1ccncc1	RXFP1 ag 32µM, gsp agonist 25µM
CCOc1ccc(CCNC(=O)CSc2nc3ccccc3nc2Cc2ccc(C)cc2)cc1OCC	RXFP1 ag 14µM (no result: pAkt inh, gsp antagonist, gsp agonist)
CCOc1ccc(OCC)c(NC(=O)C2CCN(S(=O)(=O)c3ccc(Br)s3)CC2)c1	none (no result: pAkt inh, gsp antagonist, gsp agonist)
